Jurkat NFkB inh = inhibitors of induced NF-kB luciferase reporter, primary screen, TCR NF-kB activation inhibitor project, cell-based, luminescence, uHTS; Jurkat, PMA/ionomycin-induced NF-kB luciferase reporter; inhibition, % at 4 µM; actives 0.53% (n = 330,000); AID 435003, 2010; in the data active means inhibition above about 50%
697 NFkB inh = inhibitors of PMA/ionomycin-induced NF-kB reporter, 697 cells, primary screen, B-cell NF-kB inhibitor project, cell-based, luminescence, uHTS | 697 B-cell NF-kB luciferase reporter, 16 h | AID 435022, 2010 | actives 0.33% (n = 330,000) | inhibition, % at 4 µM; in the data active means inhibition above about 35%
ANO1 activ = TMEM16A chloride channel activators or potentiators, primary screen, cell-based, HTS | actives 0.3% (n = 340,000) | HEK293 TMEM16A/YFP-H148Q/I152L, iodide quench fluorescence; active compounds read low | B-score at 10 µM | Anoctamin-1 (Mus musculus), Q8BHY3;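 active means fluorescence-ratio B-score plate-corrected deviation score at least 3 library SD below zero, with starting fluorescence score within 5 deviations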;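 further: channel opened by trigger with iodide after compound preincubation; score built on the fluorescence ratio of max minus min over baseline; more negative score means more quench and so TMEM16A activation or potentiation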
aSyn UTR inh = MLPCN primary screen, SNCA 5' untranslated region. alpha-synuclein 5'UTR reporter, inhibitor activity. inhibition, % (tested at 7.5 µM). actives 0.82% (n = 300,000); in the data active means inhibition above about 60%;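 further: H4 neuroglioblastoma cells stably carrying SNCA 5'UTR luciferase fusion; 0% = DMSO wells and 100% = positive control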
KLF5 inh = KLF5 expression inhibitors, primary screen, DLD-1 cells, luminescence; inhibition, % at 5 µM; DLD-1 KLF5 promoter-luciferase reporter; AID 1700, 2009; actives 0.23% (n = 290,000);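 active means inhibition above a per-plate limit of that plate's mean compound inhibition plus 3 SD, cut at about 60% in these data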;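 further: 0% = DMSO wells and 100% = LY294002 at 200 µM; higher means less KLF5 promoter-driven luciferase light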
TMEM16A inh = TMEM16A chloride channel inhibitors, primary screen, cell-based, HTS; actives 1.2% (n = 310,000); HEK293 TMEM16A/YFP iodide influx fluorescence, ionomycin; Anoctamin-1 (Mus musculus), Q8BHY3; AID 588511, 2011; normalized B-score (activity score, 25-100; higher = stronger inhibition) at 10 µM;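 active means ratio plate-corrected score three or more library SD toward inhibition, starting fluorescence score within five deviations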;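 further: score derived from kinetic fluorescence span divided by baseline fluorescence per well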
Active calls of the source: *; i = inactive; x = not tested or not shown. Compounds with a hit are over-represented: about 2.5% of the library has one in this group of screens.

SMILES | Jurkat NFkB inh | 697 NFkB inh | ANO1 activ | aSyn UTR inh | KLF5 inh | TMEM16A inh
Cc1ccc(-c2cc(-c3ccc(C)cc3)[n+](-c3ccc(C(=O)[O-])cc3)c(-c3ccc(C)cc3)c2)cc1 | 17 | -3 | i | 83* | x | i
CCCCOC(=O)COc1cc(C)cc2oc(=O)c3c(c12)CCC3 | -2 | -8 | i | 5 | -14 | i
CC(=O)O[C@@]12CO[C@@H]1C[C@H](OC1OCC(O)C(O)C1O)[C@@]1(C)C(=O)[C@H](O)C3=C(C)[C@@H](OC(=O)[C@H](O)[C@@H](NC(=O)c4ccccc4)c4ccccc4)C[C@@](O)([C@@H](OC(=O)c4ccccc4)C12)C3(C)C (some centres undefined) | 48 | -44 | i | -11 | 16 | i
CCCCCn1c(=O)c(C(=O)NCc2ccncc2)c(O)c2ccccc21 | -11 | -29 | i | 65* | -9 | 25*
CCCCCCn1c(=O)c(C(=O)Nc2ncccc2O)c(O)c2ccccc21 | 16 | 30 | i | 92* | 45 | i
COC1CCC(OC2CC(C3(C)CCC4(CC(O)C(C)C(C(C)/C=C(\C)C(=O)C(C)CC(C)C(=O)O)O4)O3)OC3(OC(C4OC(O)(CO)C(C)CC4C)CC3C)C2C)OC1C (centres undefined) | x | x | -4.8* | x | x | x
Brc1ccccc1CNCCc1ccc2c(c1)OCO2 | 11 | -21 | i | -28 | -24 | i
CCCCCc1nc2c(c(=O)c3ccccc3n2C)c(=O)n1C1CCCCCC1 | 9 | 7 | -11* | 25 | -8 | i
COc1ccc(CNCCc2c(C)[nH]c3ccc(OC(F)(F)F)cc23)c(OC)c1 | 47 | -59 | i | 90* | -12 | i
CCCCCc1nc2ccccc2c(=O)n1-c1ccccc1[N+](=O)[O-] | 8 | 2 | i | 13 | -17 | i
CC(C)Oc1cccc(NC(=O)c2cccn(Cc3ccc4c(c3)OC(F)(F)O4)c2=O)c1 | -4 | 8 | i | 13 | 16 | i
C[C@@]1(CO)[C@H](O)CC[C@@]2(C)[C@H]1CC[C@H]1C[C@@H]3C[C@@]12CC[C@]3(O)CO | x | x | x | 73* | 23 | i
CCOC(=O)c1cccc(-[n+]2c(-c3ccccc3)cc(-c3ccccc3)cc2-c2ccccc2)c1 | 15 | -53 | -5.6* | 8 | x | i
CCOP(=O)(OCC)C(NC(=O)c1ccc(C)cc1)=C(Cl)Cl | -7 | -4 | i | -8 | 15 | i
O=C(c1cc(F)ccc1F)C1CCCN(Cc2ccc3nonc3c2)C1 (centres undefined) | -8 | -8 | i | 23 | 1 | i
CCOc1cccc(=NC2CCCCC2)c2c(C)n(C)c(C)c12 | 7 | 3 | i | 31 | -11 | 100*
CN1CCC(N(C)c2nc(-c3ccc([N+](=O)[O-])cc3)nc3ccccc23)CC1 | x | x | i | 75* | -6 | x
CC1=C(O)C(=O)C=C2C1=CC=C1C2(C)CCC2(C)C3CC(C)(C(=O)O)CCC3(C)CCC12C (centres undefined) | x | x | -10* | x | x | x
COC(=O)C1=C(c2ccc(S(C)(=O)=O)cc2)C[C@@H]2CC[C@H]1N2C(=O)NCCCOC(C)C | 3 | -2 | i | -4 | x | i
COc1cc2c(cc1OC)-c1c(OC)c(OC)c(OC)c3ccnc(c13)C2=O | 36 | -17 | x | 104* | 11 | i
COC(=O)C1=C(c2cc3ccccc3s2)C[C@@H]2CC[C@H]1N2C | -22 | 2 | i | x | x | x
CCCCCn1c(=O)c(C(=O)Nc2ccccn2)c(O)c2ccccc21 | 10 | -31 | i | 65* | -34 | i
CSc1nc(N)c(N=Nc2ccc([As](=O)(O)O)cc2)c(=O)[nH]1 | -9 | 4 | i | -9 | -12 | i
CCC(C)N1Cc2ccccc2C1=N (centres undefined) | 10 | 3 | i | -15 | -6 | i
COc1ccc2nc3c(C)n(C)ccc-3c2c1 | x | x | i | x | x | x
SMILES | Jurkat NFkB inh | 697 NFkB inh | ANO1 activ | aSyn UTR inh | KLF5 inh | TMEM16A inh
CC[C@H]1C2C[C@H]3[C@@H]4N(C)c5ccccc5C45C[C@H](C2[C@H]5O)N3[C@@H]1O (some centres undefined) | 2 | 12 | i | x | x | 100*
S=C(N1CCCCCC1)N1CC1 | x | x | i | x | x | x
COc1ccccc1CN1CCN(Cc2ccc(Cl)cc2)CC1 | 0 | 3 | i | 0 | -6 | i
c1ccc(-c2cc(-c3ccccc3)[n+](-c3ccccc3)c(-c3ccccc3)c2)cc1 | 10 | -77 | i | -1 | 39 | 25*
CCCC(C)C1C(C#N)=C(N)Oc2c1c(=O)oc1ccccc21 (centres undefined) | 0 | 13 | i | -7 | -2 | 100*
O=C(COc1ccc(Cl)cc1)N1CCN(C/C=C/c2ccccc2)CC1 | 2 | -21 | i | 33 | 10 | i
CC[C@H](C)[C@@H]1O[C@@]2(C=CC1C)CC1C[C@@H](CC=C(C)C(O[C@H]3CC(OC)C(O[C@H]4CC(OC)C(O)C(C)O4)C(C)O3)C(C)C=CC=C3CO[C@@H]4C(O)C(C)=C[C@@H](C(=O)O1)[C@]34O)O2 (some centres undefined) | 10 | -1 | x | x | x | 25*
CCCCn1c(O)c(C(CC)=NCCN2CCCCC2)c(=O)[nH]c1=O | 1 | 4 | i | -5 | 3 | i
CC12CCC3C(CCC4(O)CC(O)CCC34C=NO)C1(O)CCC2C1=COC(=O)C1 (centres undefined) | x | x | i | x | x | x
CCCCCCn1c(=O)c(C(=O)Nc2cnccn2)c(O)c2ccccc21 | -17 | -16 | i | 67* | 2 | i
CCN1C[C@]2(COC)CC[C@H](O)[C@@]34C5C[C@H]6[C@H](O)C5[C@](O)(C[C@H]6OC)[C@@H]([C@H](OC)C23)[C@@H]14 (some centres undefined) | x | x | x | -3 | x | i
CCC(=Nc1cc(OC)ccc1OC)c1c(O)[nH]c(=O)[nH]c1=O | -20 | -23 | i | 71* | -30 | i
Cc1cccc(C)c1NC(=O)c1cccn(Cc2ccc3c(c2)OC(F)(F)O3)c1=O | 8 | -7 | i | 24 | -1 | 25*
CCOC(=O)c1ccc(-[n+]2c(-c3ccccc3)cc(-c3ccccc3)cc2-c2ccccc2)cc1 | 26 | -36 | -14* | -38 | x | i
CC1NCCC2(O)CCCCC12 (centres undefined) | 0 | -14 | i | -18 | 0 | i
CCC(=NCC1CCCO1)c1c(O)n(-c2ccc(Cl)cc2)c(=O)[nH]c1=O (centres undefined) | -1 | 15 | i | 13 | -16 | i
CC/C(=C\C=C\[C@@H]1C=C[C@@H]2CCC[C@H]2[C@@H]1C(=O)c1ccc[nH]1)[C@@H]1O[C@@H]([C@@H](C)C(=O)O)CC[C@@H]1C | -10 | -47 | x | 45 | 12 | 100*

Bioassay records from PubChem BioAssay.
